Source: PubChem BioAssay (several laboratories)
HCT116 bCat-KO – primary screen for growth suppressors in beta-catenin knockout HCT116 cells (colon tumor, human); HCT116 beta-catenin knockout viability, CellTiter-Glo, 60 h; stronger effect = lower value; 140,000 compounds, 1.5% hits; AID 818, 2007; viability, % at 10 µM;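 active means viability at or under a set limit, the compound median less 4 SD, cut at about 6% in these data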;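 further: 0% = Hyamine 1622 control at 20 µM and 100% = untreated cell control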
ROMK primary – ROMK potassium channel modulators, primary screen, cell-based, thallium flux, MLSMR library. AID 1918, 2009. 130,000 compounds, 2% hits. Tet-inducible ROMK, thallium flux fluorescence; actives lie on both sides. ATP-sensitive inward rectifier potassium channel 1 (Homo sapiens), P48048. B-score at 10 µM;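 active means signal ratio slope over the read window, or its plate-corrected B-score, at least 3 SD from the plate mean, either direction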;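 further: B-score of the F/F0 ratio slope over 7 to 12 s after thallium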
Target sequence (P48048 whole entry, looked up): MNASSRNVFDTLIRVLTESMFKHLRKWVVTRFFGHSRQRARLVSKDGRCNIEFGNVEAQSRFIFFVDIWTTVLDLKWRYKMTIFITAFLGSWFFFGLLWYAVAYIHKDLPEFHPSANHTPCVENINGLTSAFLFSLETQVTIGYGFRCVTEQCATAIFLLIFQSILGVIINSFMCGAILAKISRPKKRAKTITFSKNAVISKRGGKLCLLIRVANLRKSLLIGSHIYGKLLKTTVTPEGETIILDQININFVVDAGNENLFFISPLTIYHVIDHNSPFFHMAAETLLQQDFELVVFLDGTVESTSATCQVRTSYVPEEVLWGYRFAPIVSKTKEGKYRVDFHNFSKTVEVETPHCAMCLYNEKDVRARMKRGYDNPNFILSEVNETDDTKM
p97 ATPase inh – inhibitors of human p97 ATPase, primary screen, biochemical; Transitional endoplasmic reticulum ATPase (Homo sapiens), P55072; 220,000 compounds, 0.42% hits; recombinant p97 ATPase, Kinase-Glo ATP luminescence, 3 h; AID 1481, 2009; inhibition, % at 8 µM; in the data active means inhibition above about 15%;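 further: 0% = DMSO vehicle and 100% = wells lacking enzyme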
Lmaj promast – Leishmania major promastigote growth inhibition, primary screen | inhibition, % at 10 µM | Leishmania major promastigotes, resazurin fluorescence viability | 200,000 compounds, 9% hits; in the data active means inhibition above about 50%;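 further: promastigotes grown with compound for 44 hours at 28 °C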
INS promoter inh – inhibitors of insulin promoter-driven GFP, primary screen, imaging, TRM-6 cells (human fetal islet line), eGFP reporter, cell count. reporter expression induced with tamoxifen. inhibition, % at 2 µM. 130,000 compounds, 0.9% hits;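 active means inhibition above the mean plus 3 SD, with well images judged a real hit on visual review, cut at about 60% in these data, passing the limit was not always enough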
HCT116 PTEN-null – growth suppression of PTEN-null HCT116, primary screen, cell-based, CellTiter-Glo; HCT116 PTEN-null viability, 60 h; stronger effect = lower value; viability, % at 10 µM; 140,000 compounds, 1.2% hits; AID 827, 2007;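 active means viability at or below a set limit, 4 SD under the median of all tested compounds, cut at about 3.7% in these data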;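 further: PTEN knockout HCT116 line with beta catenin targeted HCT116 as companion control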
* marks the source's active call; other numbers are inactive results. Only some compounds are listed: those with a hit (about 10% of all), similar ones and a draw of the others.

COc1ccc(C(CNC(=O)c2cc(F)c(F)c(F)c2F)N2CCOCC2)cc1 (stereo unspecified) was read as ROMK primary 0.524, p97 ATPase inh -3.8 and Lmaj promast -1.8.
Screening CCOC(=O)c1oc2ccc(CNC3CCCCC3)c(Cl)c2c1C returned HCT116 bCat-KO 46.4, p97 ATPase inh -1.9, Lmaj promast 95.8*, INS promoter inh 30.8 and HCT116 PTEN-null 58.9.
For CC(C)N1CCc2c(sc(NC(=O)c3cc4cc([N+](=O)[O-])ccc4s3)c2C(N)=O)C1 the results were ROMK primary -0.0733, p97 ATPase inh 2.4, Lmaj promast 100.4* and INS promoter inh -368.4.
For CCOC(=O)c1c(-c2ccccc2)csc1NC(=S)NC the results were HCT116 bCat-KO 91.2, ROMK primary 1.84, p97 ATPase inh -1.1, Lmaj promast 61.6*, INS promoter inh 25.9 and HCT116 PTEN-null 99.1.
CCN(CC1COc2ccccc2O1)C(=S)Nc1ccccc1 (stereo unspecified) was read as HCT116 bCat-KO 62.9, ROMK primary -0.449, p97 ATPase inh -2.2, Lmaj promast -1.8 and HCT116 PTEN-null 69.4.
COc1ccc(N2C(=O)C3CCCN3C2c2ccccc2F)cc1 (stereo unspecified) was read as HCT116 bCat-KO 99.8, p97 ATPase inh 2.6, Lmaj promast -5.4 and HCT116 PTEN-null 102.5.
Screening CCOC(=O)C1=C(CN2CCOCC2)NC(=O)NC1c1cccc([N+](=O)[O-])c1 (stereo unspecified) returned ROMK primary -0.055, p97 ATPase inh 1.7, Lmaj promast -5.4 and INS promoter inh -21.4.
For CC(C)NCCCOc1ccc(Cl)cc1Br the results were HCT116 bCat-KO 81.5, p97 ATPase inh -6.9, Lmaj promast 94.5*, INS promoter inh -34.6 and HCT116 PTEN-null 77.0.
`O=C1C2C3CCC(C3)C2C(=O)N1Cc1ccccc1` (stereo unspecified) gave HCT116 bCat-KO 98.2, ROMK primary 0.556, p97 ATPase inh 3.9, Lmaj promast 56.8*, INS promoter inh 35.1 and HCT116 PTEN-null 99.9.
CCOC(=O)N1CCN(C(=O)c2ccc(C)c(S(=O)(=O)Nc3cccc(C)c3C)c2)CC1 was read as HCT116 bCat-KO 84.6, p97 ATPase inh -3.1, Lmaj promast 98.2*, INS promoter inh 20.5 and HCT116 PTEN-null 80.0.
For O=C(O)c1cn(Cc2ccccc2)nc1-c1cccnc1 the results were ROMK primary -0.906, p97 ATPase inh 0.1, Lmaj promast 1.6 and INS promoter inh -14.3.
`C=CCn1c(=S)sc2c(=O)[nH]cnc21` gave p97 ATPase inh -1.1.
For O=C(COc1ccccc1Cl)N1CCN(c2ccc(F)cc2)CC1 the results were HCT116 bCat-KO 83.9, p97 ATPase inh 0.8, Lmaj promast -2.9, INS promoter inh 16.7 and HCT116 PTEN-null 84.4.
For O=C(Nc1ccccc1)c1cc(S(=O)(=O)N2CCSCC2)ccc1Cl the results were HCT116 bCat-KO 90.9, ROMK primary 2.34, p97 ATPase inh 2.4, Lmaj promast 52.7*, INS promoter inh -10.5 and HCT116 PTEN-null 83.9.
For O=C(CN1CCN(Cc2ccccc2)CC1)Nc1ccc(Cl)cn1 the results were HCT116 bCat-KO 93.4, ROMK primary -0.943, p97 ATPase inh -2.1, Lmaj promast 53.4*, INS promoter inh 55.0 and HCT116 PTEN-null 101.5.
Cc1ccc(N2C(=N)/C(=C3/Nc4ccccc4S3)C(c3ccccc3)C2=O)cc1 (stereo unspecified) was read as HCT116 bCat-KO 2.8*, p97 ATPase inh 3.5, Lmaj promast 100.2* and HCT116 PTEN-null 1.8*.
`Cc1cccc(NS(=O)(=O)c2cc(C(=O)N3CCc4ccccc4C3)ccc2Cl)c1C` gave HCT116 bCat-KO 64.4, ROMK primary 0.163, p97 ATPase inh -5.4, Lmaj promast 97.0*, INS promoter inh -29.2 and HCT116 PTEN-null 54.1.
Screening Clc1cnc(N/N=C/c2ccco2)c(Cl)c1 returned HCT116 bCat-KO 92.0, ROMK primary -0.128, p97 ATPase inh -7.4, Lmaj promast 67.3*, INS promoter inh 31.0 and HCT116 PTEN-null 97.5.
For CC1=CC(C)C(/C=N/N=C(N)N)C(C)C1 (stereo unspecified) the results were p97 ATPase inh 11.6.
Cc1ccc(S(=O)(=O)N(C)C)cc1NS(=O)(=O)c1ccc(Cl)s1 was read as HCT116 bCat-KO 93.5, p97 ATPase inh 4.7, Lmaj promast 68.7*, INS promoter inh 41.0 and HCT116 PTEN-null 108.8.
Screening O=C(CCC1CCCN(C2C3CC4CC(C3)CC2C4)C1)NCc1ccc(F)c(F)c1 (stereo unspecified) returned ROMK primary 1.69, p97 ATPase inh -2.3 and Lmaj promast 56.1*.
For Cc1cc(C(=O)c2ccc(Cl)cc2)c(NC(=O)CCl)s1 the results were HCT116 bCat-KO 4.2*, ROMK primary 0.0151, p97 ATPase inh 5.4, Lmaj promast 28.0, INS promoter inh 26.7 and HCT116 PTEN-null 1.8*.
Screening CCCCNC(=S)Nc1ccc([N+](=O)[O-])cc1 returned HCT116 bCat-KO 41.2, ROMK primary 0.981, p97 ATPase inh 2.3, Lmaj promast 49.2, INS promoter inh 10.3 and HCT116 PTEN-null 23.8.
O=C(Cn1c2c(sc1=O)C1c3ccccc3OCC1CS2)Nc1ccc(Cl)c(Cl)c1 (stereo unspecified) was read as HCT116 bCat-KO 31.8, ROMK primary -0.332, p97 ATPase inh 0.8, Lmaj promast 95.7*, INS promoter inh -20.0 and HCT116 PTEN-null 28.8.
O=S(=O)(O/N=C1\CCCc2ccccc21)c1ccccc1 was read as HCT116 bCat-KO 87.8, ROMK primary -1.12, p97 ATPase inh 0.7, Lmaj promast -5.5, INS promoter inh -14.3 and HCT116 PTEN-null 99.5.
Screening CC(=O)C1=C(O)C(=O)N(CCCCCC(=O)O)C1c1ccc(N(C)C)cc1 (stereo unspecified) returned HCT116 bCat-KO 93.1, ROMK primary 0.23, p97 ATPase inh 0.2, Lmaj promast -6.1 and HCT116 PTEN-null 97.9.
`COc1ccc(Nc2nc3c(C)cccc3cc2C#N)c(OC)c1` gave HCT116 bCat-KO 87.7, ROMK primary -0.949, p97 ATPase inh -1.8, Lmaj promast -5.0, INS promoter inh 8.3 and HCT116 PTEN-null 90.7.
For O=C(O)CCC(=O)NNC(=O)CCC1CCCCC1 the results were HCT116 bCat-KO 92.5, ROMK primary -0.184, p97 ATPase inh -5.3, Lmaj promast -1.9, INS promoter inh 28.6 and HCT116 PTEN-null 93.6.
Screening Nc1cc(=O)[nH]c(SCC(=O)NNC(=O)Cc2ccccc2)n1 returned ROMK primary -1.12, p97 ATPase inh 2.3 and Lmaj promast 1.6.
CN(C)CCNC(=O)/C(=C/c1ccc(-c2ccc(Cl)cc2Cl)o1)NC(=O)c1ccccc1 was read as HCT116 bCat-KO 1.9*, p97 ATPase inh -6.2, Lmaj promast 100.5*, INS promoter inh -53.6 and HCT116 PTEN-null 1.5*.
Screening COc1ccc2cc(/C(C)=N/NC(=S)Nc3cc(S(=O)(=O)N4CCOCC4)ccc3N3CCOCC3)ccc2c1 returned ROMK primary 2.15, p97 ATPase inh 2.1 and Lmaj promast 75.0*.
Screening O=C1C2C3C=CC(C4CC34)C2C(=O)N1Cc1ccccc1 (stereo unspecified) returned ROMK primary 1.39, p97 ATPase inh 3.4 and Lmaj promast -4.8.
